Most compounds without a hit are left out; they make up all but 2.5% or so of the library.
GC-A act – GC-A (human) enzyme activation | P16066 | HEK293 GC-A cells, cGMP TR-FRET, EC30 ANP; 0% at EC30 ANP, 100% saturating ANP | activation, % at 10 µM | 370,000 tested, 0.14% active | AID 1671463; in the data active means activation above about 40%
DYRK1A inh – inhibitors of rat Dyrk1A kinase | Q63470 | ADP-Glo luminescence, NFATc1 peptide | inhibition, % at 12.5 µM | 310,000 tested, 0.43% active | AID 504441; in the data active means inhibition above about 50%
aDG glyco up – increases alpha dystroglycan glycosylation; AID 624168; Pro5-aDG cells, alpha-DG glycosylation AlphaScreen (IIH6); 0% Pro5, 100% B10-LARGE cell signal; 360,000 tested, 0.22% active; activation, % at 10 µM;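 active means activation of at least 8% versus controls, or a plate z-score of at least 8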;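 further: Pro5 are CHO cells carrying HIG-tagged alpha-DG that lacks glycosylation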
HSF1 inh – HSF1 inhibition; NIH3T3-HGL HSE-luciferase, MG132-induced, luminescence 8 h; hits give low values; activity change, negative = inhibition, % at 7.5 µM (by protocol); 300,000 tested, 0.77% active; AID 2098;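 active means more than half of replicate wells show activity change below -50%, luminescence cut by over half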;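 further: luciferase reports HSF-1 transcriptional activity via heat shock element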
GC-B act – GC-B (human) receptor activation; 370,000 tested, 0.11% active; P20594; HEK293-GC-B cells, CNP EC30, cGMP TR-FRET; 0% at EC30 CNP, 100% saturating CNP; activation, % at 10 µM;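 active means activation at 10 µM reaching about 35% in either raw or pattern-adjusted values, limit read from the data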
Target sequence (P20594 whole entry, looked up): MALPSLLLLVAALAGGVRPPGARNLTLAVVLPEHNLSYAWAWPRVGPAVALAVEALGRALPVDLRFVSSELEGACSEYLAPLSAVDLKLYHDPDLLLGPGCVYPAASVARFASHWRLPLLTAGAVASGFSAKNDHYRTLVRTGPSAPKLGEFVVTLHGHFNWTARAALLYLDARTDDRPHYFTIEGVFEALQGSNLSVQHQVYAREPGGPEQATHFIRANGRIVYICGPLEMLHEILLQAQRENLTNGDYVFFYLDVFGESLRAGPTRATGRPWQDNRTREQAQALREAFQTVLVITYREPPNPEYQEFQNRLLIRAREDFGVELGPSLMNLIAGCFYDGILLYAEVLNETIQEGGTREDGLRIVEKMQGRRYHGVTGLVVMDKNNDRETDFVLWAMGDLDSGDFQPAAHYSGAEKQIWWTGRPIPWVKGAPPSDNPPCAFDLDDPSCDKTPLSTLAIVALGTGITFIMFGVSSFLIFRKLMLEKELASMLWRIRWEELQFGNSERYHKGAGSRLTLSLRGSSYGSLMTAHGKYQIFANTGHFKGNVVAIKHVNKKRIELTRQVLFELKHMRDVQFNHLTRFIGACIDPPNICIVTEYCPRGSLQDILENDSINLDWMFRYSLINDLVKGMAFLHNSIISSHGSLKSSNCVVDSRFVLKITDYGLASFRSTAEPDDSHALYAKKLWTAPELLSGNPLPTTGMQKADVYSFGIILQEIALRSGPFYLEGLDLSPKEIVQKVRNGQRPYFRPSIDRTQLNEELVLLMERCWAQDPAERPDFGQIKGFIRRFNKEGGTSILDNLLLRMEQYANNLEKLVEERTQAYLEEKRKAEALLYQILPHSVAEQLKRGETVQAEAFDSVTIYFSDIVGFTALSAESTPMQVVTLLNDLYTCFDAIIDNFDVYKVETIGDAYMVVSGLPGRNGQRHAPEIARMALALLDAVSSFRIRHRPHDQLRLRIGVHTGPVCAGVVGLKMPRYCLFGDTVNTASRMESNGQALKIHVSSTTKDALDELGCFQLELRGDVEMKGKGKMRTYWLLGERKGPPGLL
HSF1 activator – increases HSF-1 driven luciferase reporter signal. 300,000 tested, 1.7% active. activation, % at 9 µM. NIH3T3-HGL HSF-1 luciferase reporter, MG132, 8 h; 100% = twice DMSO control signal;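 active means mean replicate activation of at least 50% with a set share of replicates each reaching 50%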
ADP-Glo artifact – ADP-Glo luciferase interference, Dyrk1A counter-screen | 1,300 tested, under 10 active | shares compounds with DYRK1A inh | ADP-Glo luciferase artifact assay, no Dyrk1A, luminescence | AC50, µM (series often up to 12 µM);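 active means fitted half-maximal dose AC50 no more than ten times the top valid tested dose, with luminescence dropping as dose rises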
Each line names hits and unclear results; the compound was inactive in the other large screens (follow-up assays come after a bar, where shown).

COc1c(O)ccc(/C=C(\C#N)c2nc3ccccc3[nH]2)c1[N+](=O)[O-]	DYRK1A inh 72.5 | ADP-Glo artifact inactive
N#Cc1nc(-c2ccccc2Cl)oc1NCC1CCCO1 (stereo unspecified)	DYRK1A inh 60 | ADP-Glo artifact inactive
O=C(Cc1cccc(NC(=O)C2CCN(C(=O)c3ccccc3)CC2)c1)Nc1cccc(C(=O)N2CCCC2)c1	none (no result: HSF1 inh, HSF1 activator)
Cc1ccc(C2CC(=O)NC(SCC(=O)Nc3nccs3)=C2C#N)cc1 (stereo unspecified)	none
COc1cc(C2C(=O)c3ccccc3C2=O)ccc1O	DYRK1A inh 69.3 | ADP-Glo artifact inactive
CC(=NCc1cccnc1)C1=C(O)c2ccccc2C1=O	DYRK1A inh 51 | ADP-Glo artifact inactive
O=C(COC(=O)c1cc[n+]([O-])cc1)Nc1ccc(Cl)cc1[N+](=O)[O-]	none
CSc1nnc(-c2cc3c(-c4ccccc4)nn(C)c3s2)n1C	DYRK1A inh 52 | ADP-Glo artifact inactive
O=C(Nc1cccnc1)c1scc2c1OCCO2	DYRK1A inh 52 | ADP-Glo artifact inactive
CCc1cc(-c2[nH]ncc2-c2ccc3c(c2)OCO3)c(O)cc1O	DYRK1A inh 52.4 | ADP-Glo artifact inactive
C(=N\Nc1nc2ccccc2[nH]1)/c1ccc2ncccc2c1	none
CCc1nnc(NC(=O)CCC(=O)N2CCN(c3cc(Cl)ccc3C)CC2)s1	none
Fc1ccccc1-c1nc(-c2ccc(-c3nn[nH]n3)cc2)no1	DYRK1A inh 58.6 (no result: HSF1 inh, HSF1 activator) | ADP-Glo artifact inactive
CCOC(=O)C1=C(C)OC(N)=C(C#N)C1c1ccsc1 (stereo unspecified)	none
Cc1cccc(-n2nc3c(c2NC(=O)CCC2CCCCC2)CS(=O)C3)c1C (stereo unspecified)	DYRK1A inh 55.4 | ADP-Glo artifact inactive
CC1CCCN(C(=S)NCCc2ccccc2)C1 (stereo unspecified)	none
O=c1[nH]c(=S)[nH]c2sccc12	DYRK1A inh 64 | ADP-Glo artifact inactive
COc1cccc(NC(=O)CN(C)C(=O)CNC(=O)c2ccccc2F)c1	none
Cc1cccc(C(C)n2nnc3ccccc32)c1O (stereo unspecified)	DYRK1A inh 57.2 | ADP-Glo artifact inactive
O=S(=O)(Cc1ccc(Cl)cc1)Nc1ccc(Cl)cn1	none
COc1ccc(C2C(=O)c3ccccc3C2=O)cc1OC	none
N#CCC(=O)Nc1ccc(C(=O)OCC(=O)Nc2cccc(C(F)(F)F)c2)cc1	none
CC(=O)c1ccc(Nc2c3c(c(C#N)c4nc5ccccc5n24)CCC3)cc1	none (no result: GC-A act, DYRK1A inh, aDG glyco up, GC-B act)
O=C(N/N=C/c1ccccn1)c1cc(-c2ccccc2Cl)n[nH]1	DYRK1A inh 51 | ADP-Glo artifact inactive
O=C(O)c1[nH]c2ccc([N+](=O)[O-])cc2c1-c1ccccc1	DYRK1A inh 52.5 | ADP-Glo artifact inactive
CCCCNC(=S)Nc1ccc2cn[nH]c2c1	DYRK1A inh 81 | ADP-Glo artifact inactive
Oc1ccc2ccccc2c1N=Nc1ccccc1F	none
CCC1COCCS(=O)(=O)N1Cc1ccc(C)cc1 (stereo unspecified)	none (no result: GC-A act, GC-B act)
O=C(NCCOc1ccccc1)C1=CC=CN2CCS(=O)(=O)N=C12	none (no result: HSF1 inh, HSF1 activator)
COc1cc(C2=NOC(C(=O)N3CCN(c4ccc(F)cc4)CC3)C2)cc(OC)c1OC (stereo unspecified)	none
O=c1c(OC2OC(CO)C(O)C(O)C2O)c(-c2ccc(O)c(O)c2)oc2cc(O)cc(O)c12 (stereo unspecified)	DYRK1A inh 75 | ADP-Glo artifact inactive
c1ccc(COc2ccccc2CNC2CCCC2)cc1	HSF1 activator 58
CCN(CC)CCn1nc(C)nc1-c1ccccc1O	none
CCN(CC)c1c([N+](=O)[O-])c(=O)sc2ccccc12	DYRK1A inh 53.3 | ADP-Glo artifact inactive
Cc1cc(Nc2ccccc2)nc2cc(O)ccc12	DYRK1A inh 74 | ADP-Glo artifact inactive
Cc1ccc(/C=c2\sc3n(c2=O)CN(c2ccc(Br)cc2)CN=3)o1	DYRK1A inh 62 | ADP-Glo artifact inactive
CS(=O)(=O)n1nc(-c2ccc(Cl)cc2)nc1N	none
O=C(CSc1nc2ccccc2[nH]1)NC(=O)NCc1ccco1	none
Brc1ccccc1C1=Nn2c(nnc2-c2ccccc2)SC1	DYRK1A inh 73.2 | ADP-Glo artifact inactive
CSc1cccc(NC(=O)c2c(Cl)cnn2C)c1	DYRK1A inh 53 | ADP-Glo artifact inactive
Cn1nc(-c2ccc(C(=O)O)cc2)c2ccccc2c1=O	none
N#C/C(=C/c1ccc([N+](=O)[O-])cc1)C(=O)Nc1ccccc1O	none
Cc1cc(C)c(NC(=O)CSCc2c(C)noc2C)c(Cl)c1	none (no result: HSF1 inh, HSF1 activator)
Cc1ccc(/C=C/c2nc3ccccc3c(=O)[nH]2)cc1	none
CC(=O)N1CCN(C(=O)c2ccc(Cl)c(S(=O)(=O)N3CC(C)OC(C)C3)c2)CC1 (stereo unspecified)	none (no result: HSF1 inh, HSF1 activator)
Cc1cc(C)c(CN2CCN(C(=O)Cn3ccc(N)nc3=O)CC2)c(C)c1	DYRK1A inh 50 (no result: HSF1 inh, HSF1 activator) | ADP-Glo artifact inactive
COc1ccc(OC)c(N=c2oc3cc(O)ccc3cc2C(N)=O)c1	GC-A act 56, DYRK1A inh 81 | ADP-Glo artifact inactive
COc1ccc(-c2csc(N=C(N)N)n2)cc1	DYRK1A inh 82 | ADP-Glo artifact inactive
COc1cc(-c2oc3cc(O)cc(O)c3c(=O)c2O[C@@H]2O[C@H](COC3O[C@@H](C)[C@H](O)[C@@H](O)[C@H]3O)[C@@H](O)[C@H](O)[C@H]2O)ccc1O (stereo partly specified)	DYRK1A inh 71 (no result: HSF1 inh, HSF1 activator) | ADP-Glo artifact inactive
Cc1ccc(CN2CCN(c3ncccn3)CC2)o1	DYRK1A inh 56 | ADP-Glo artifact inactive
COc1ccc(N2Nc3n[nH]c(N)c3N2)cc1	DYRK1A inh 61 | ADP-Glo artifact inactive
CCOc1cc(CNCCc2ccc(S(N)(=O)=O)cc2)cc(Cl)c1OCc1ccccc1	none
O=C(CN1CCOCC1)Nc1nc2ccc(F)cc2s1	DYRK1A inh 51 | ADP-Glo artifact inactive
O=C(Nc1ccccc1Cl)c1csc(-c2cccnc2)n1	DYRK1A inh 75 | ADP-Glo artifact inactive

Screening results from PubChem BioAssay.
